Assay [1] can be described thus: antimalarial activity against Dd2 strain (AID 2302;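 active = growth inhibition above 50% at the single 2 µM test dose, taken to imply half-maximal potency below 2 µM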;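 also: 0% = DMSO untreated growth and 100% = chloroquine plus artemisinin killed control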). To be noted: P. falciparum Dd2 in RBCs, LDH growth readout, 72 h; at 2 µM; active compounds read high.
Assay [2] in a line: human hepatoma cell viability loss – ATP luminescence, cytotoxicity control for P. falciparum antimalarial project, primary screen (AID 2303;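 active = inhibition above 50%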;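 also: 0% = DMSO wells and 100% = digitonin-killed cells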). To be noted: HepG2 viability, 24-48 h, at 10 µM, active compounds read high.
Assay [3] has as its target L-lactate dehydrogenase (Plasmodium falciparum (isolate CDC / Honduras)) (UniProt Q27743). Kind of assay: PfLDH activity inhibition – cell lysate, 3D7 strain, counter-screen for P. falciparum growth inhibition project (AID 2304).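 Also: 0% = vehicle and 100% = reference inhibitor.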 To be noted: P. falciparum 3D7 crude extract, LDH APAD/NBT absorbance; at 2 µM; active compounds read high.
The nature of assay [4]: inhibition of 3D7 malaria parasite growth – strain 3D7 (AID 2306).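 Also: 0% = DMSO wells and 100% = chloroquine plus artemisinin control wells.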 Particulars: P. falciparum 3D7 erythrocytic growth, LDH absorbance, 72 h; at 2 µM; active compounds read high.
Assay [5] addresses Calcium-dependent protein kinase 1 (Plasmodium falciparum (isolate 3D7)) (UniProt P62344). As to the kind of experiment: PfCDPK1 kinase inhibitors, biochemical, TCAMS library (AID 1159585; cut-off not given, nearly all actives have IC50 up to about 0.98 µM;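 also: inhibitors leave more ATP so luminescence rises with inhibition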). Particulars: recombinant PfCDPK1, Kinase-Glo ATP depletion luminescence.
In assay [6] the target is Plasmodium falciparum protein kinase 6 (PK6, PF3D7_1337100) (UniProt Q8IDW1). Kind of assay: PfPK6 kinase inhibitors, biochemical, TCAMS library (AID 1159586). Particulars: recombinant PfPK6, Kinase-Glo ATP depletion luminescence. On the technique in general: In Kinase-Glo more light means more ATP remaining.
Sequence of Plasmodium falciparum protein kinase 6 (PK6, PF3D7_1337100) (Q8IDW1 1-305): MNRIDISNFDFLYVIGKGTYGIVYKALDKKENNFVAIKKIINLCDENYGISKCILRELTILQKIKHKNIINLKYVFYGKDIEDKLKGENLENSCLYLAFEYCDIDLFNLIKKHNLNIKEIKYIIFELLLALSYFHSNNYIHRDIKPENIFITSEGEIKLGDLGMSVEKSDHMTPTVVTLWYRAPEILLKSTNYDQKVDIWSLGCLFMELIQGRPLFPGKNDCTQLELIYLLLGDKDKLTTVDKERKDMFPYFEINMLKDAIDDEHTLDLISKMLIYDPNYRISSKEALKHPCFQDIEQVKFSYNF
Assay [7] addresses Protein kinase 7 (PK7), Plasmodium falciparum 3D7 (PF3D7_0213400) (UniProt Q7YTF7). As to the kind of experiment: inhibition of Plasmodium PK7 catalytic activity – biochemical, TCAMS antimalarial set, Kinase-Glo luminescence (AID 1159587). To be noted: recombinant PfPK7, Kinase-Glo ATP depletion luminescence.
Assay [8] concerns the target Calcium-dependent protein kinase 4 (Plasmodium falciparum (isolate 3D7)) (UniProt Q8IBS5). Kind of assay: PfCDPK4 kinase inhibitors, biochemical, TCAMS library (AID 1159588; cut-off not given, nearly all actives have IC50 up to about 0.91 µM). Particulars: recombinant PfCDPK4, Kinase-Glo ATP depletion luminescence.

Unmarked numbers belong to inactive results. For some of these results: Measured potencies and affinities stand elsewhere. Active and inactive are the calls of the source. Unless noted, no rule for the calls is given here.

Sequence of Calcium-dependent protein kinase 1 (Plasmodium falciparum (isolate 3D7)) (P62344 whole entry, looked up): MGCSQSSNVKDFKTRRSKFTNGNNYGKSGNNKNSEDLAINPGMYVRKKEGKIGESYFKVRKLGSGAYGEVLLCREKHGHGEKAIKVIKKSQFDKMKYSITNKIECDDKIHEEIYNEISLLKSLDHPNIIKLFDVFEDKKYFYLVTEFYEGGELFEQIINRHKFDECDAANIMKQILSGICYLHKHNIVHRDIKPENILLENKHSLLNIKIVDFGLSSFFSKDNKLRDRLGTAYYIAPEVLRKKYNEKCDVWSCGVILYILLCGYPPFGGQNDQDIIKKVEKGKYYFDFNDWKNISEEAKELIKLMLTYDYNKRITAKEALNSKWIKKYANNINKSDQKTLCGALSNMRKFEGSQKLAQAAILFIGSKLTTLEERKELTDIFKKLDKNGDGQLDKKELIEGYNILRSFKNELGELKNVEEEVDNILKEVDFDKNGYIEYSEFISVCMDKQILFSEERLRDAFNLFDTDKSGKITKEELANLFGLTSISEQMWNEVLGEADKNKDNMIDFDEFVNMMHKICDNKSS
Sequence of Calcium-dependent protein kinase 4 (Plasmodium falciparum (isolate 3D7)) (Q8IBS5 whole entry, looked up): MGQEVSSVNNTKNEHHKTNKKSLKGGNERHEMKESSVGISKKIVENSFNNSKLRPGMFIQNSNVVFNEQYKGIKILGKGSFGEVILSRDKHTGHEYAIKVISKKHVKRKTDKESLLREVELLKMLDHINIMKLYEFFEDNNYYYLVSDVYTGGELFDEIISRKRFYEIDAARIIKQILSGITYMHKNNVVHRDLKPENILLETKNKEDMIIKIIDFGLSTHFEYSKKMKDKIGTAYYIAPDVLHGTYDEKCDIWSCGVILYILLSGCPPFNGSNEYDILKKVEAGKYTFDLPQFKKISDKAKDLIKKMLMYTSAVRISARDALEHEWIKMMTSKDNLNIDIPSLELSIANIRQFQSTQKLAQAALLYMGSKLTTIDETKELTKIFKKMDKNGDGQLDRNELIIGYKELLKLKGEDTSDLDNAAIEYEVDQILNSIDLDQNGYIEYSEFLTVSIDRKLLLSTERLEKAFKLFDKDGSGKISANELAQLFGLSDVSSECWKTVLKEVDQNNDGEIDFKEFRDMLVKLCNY
Sequence of L-lactate dehydrogenase (Plasmodium falciparum (isolate CDC / Honduras)) (Q27743 whole entry, looked up): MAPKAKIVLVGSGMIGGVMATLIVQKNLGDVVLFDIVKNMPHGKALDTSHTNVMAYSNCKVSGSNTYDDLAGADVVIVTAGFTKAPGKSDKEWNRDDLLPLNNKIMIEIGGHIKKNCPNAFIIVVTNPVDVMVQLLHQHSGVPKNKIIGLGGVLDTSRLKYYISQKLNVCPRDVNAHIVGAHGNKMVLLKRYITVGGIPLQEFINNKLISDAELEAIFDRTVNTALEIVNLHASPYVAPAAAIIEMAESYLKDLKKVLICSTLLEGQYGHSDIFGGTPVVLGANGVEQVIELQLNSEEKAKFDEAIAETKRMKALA
Sequence of Protein kinase 7 (PK7), Plasmodium falciparum 3D7 (PF3D7_0213400) (Q7YTF7 1-343): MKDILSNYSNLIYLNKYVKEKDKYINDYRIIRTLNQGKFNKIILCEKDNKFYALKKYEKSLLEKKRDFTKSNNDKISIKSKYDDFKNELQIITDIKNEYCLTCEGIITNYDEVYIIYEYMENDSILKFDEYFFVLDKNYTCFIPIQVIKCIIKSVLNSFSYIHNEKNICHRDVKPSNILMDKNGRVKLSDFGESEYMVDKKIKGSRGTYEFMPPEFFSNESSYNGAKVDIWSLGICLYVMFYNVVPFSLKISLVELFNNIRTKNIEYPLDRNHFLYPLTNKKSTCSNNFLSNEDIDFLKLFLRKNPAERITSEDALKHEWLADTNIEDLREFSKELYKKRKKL

As a reminder, the inhibition is the relative decrease from the control value, in per cent. Consider `O=C(Nc1cccc(-c2ccc(-c3nc4ccc(C(F)(F)F)cc4[nH]3)cc2)c1)c1csnn1`, for which the growth inhibition in assay [1] was 93% (active); in assay [4] it was 98% (active). Also, the figures for the inhibition in assay [2] and in assay [3] were 23% and 3%, respectively. In addition, the result in assay [5], in assay [6], in assay [7] and in assay [8] was inactive.

On to `c1cc2nc(CCc3nc4ccc(C5=N[C@H]6CCCC[C@H]6N5)cc4[nH]3)[nH]c2cc1C1=N[C@@H]2CCCC[C@@H]2N1`, for which the growth inhibition in assay [1] was 96% (active); in assay [4] it was 93% (active). Besides, the results for the inhibition in assay [2] and in assay [3] were 3% and -2%, respectively. Besides, the result in assay [5], in assay [6], in assay [7] and in assay [8] was inactive.

With `CC(C)c1ccc2[nH]c(C(=O)NC3CCC(N4CCCc5ccc(C#N)cc5C4)CC3)cc2c1` (stereo not given), the growth inhibition is 27% in assay [1] and 91% (active) in assay [4]. For the same molecule, the figures for the inhibition in assay [2] and in assay [3] were 48% and -3%, respectively. The outcome in assay [5], in assay [6], in assay [7] and in assay [8] was inactive.

Consider `c1ccc(-c2ccc(-c3nc4ccccc4[nH]3)cc2)cc1`, for which the growth inhibition in assay [1] was 83% (active); in assay [4] it was 93% (active). Besides, the inhibition in assay [2] is 10%; in assay [3], -5%. Besides, the outcome in assay [5], in assay [6], in assay [7] and in assay [8] was inactive.

As to `CC[C@H](C)CNC(=O)c1cncc(-c2ccc(CN(C)C3CCN(C)CC3)cc2)c1`, the growth inhibition in assay [1] is 97% (active); in assay [4] it was 101% (active). In addition, the inhibition in assay [2] is -16%; in assay [3] it was -2%. In addition, the outcome in assay [5], in assay [6], in assay [7] and in assay [8] was inactive.

`O=C(Nc1cccc(-c2cccc(-c3nc4ccc(F)cc4[nH]3)c2)c1)c1csnn1`: the growth inhibition in assay [1] is 29%; in assay [4] it was 95% (active). The inhibition in assay [2] was 23%; in assay [3], -4%. The result in assay [5], in assay [6], in assay [7] and in assay [8] was inactive.

For the molecule `COc1cccc(OCC2CCCN(CCCCNC(=O)c3ccc(NC(=O)c4ccc(Cl)cc4)cc3)C2)c1` (stereo not given), the growth inhibition is 49% in assay [1] and 100% (active) in assay [4]. The inhibition in assay [2] is 33%; in assay [3], 7%. Moreover, the result in assay [5], in assay [6], in assay [7] and in assay [8] was inactive.

As to `COc1ccc(OCCCON)cc1`, the growth inhibition was -3% in assay [1] and 98% (active) in assay [4]. Moreover, the inhibition is 3% in assay [2] and -1% in assay [3]. Further, the result in assay [5], in assay [6], in assay [7] and in assay [8] was inactive.

For the molecule `COCCN1CCC(N(Cc2ccc(-c3ccc(C(F)(F)F)cc3)cc2)C(=O)Cn2c(CCc3cccc(F)c3F)cc(=O)c3c2CCC3)CC1`, the results for the growth inhibition in assay [1] and in assay [4] were 48% and 85% (active), respectively. The results for the inhibition in assay [2] and in assay [3] were 31% and -5%, respectively. For the same molecule, the outcome in assay [5], in assay [6], in assay [7] and in assay [8] was inactive.

In the case of `O=S(=O)(Nc1ccc(CCN2CCC(N3CCCCC3)CC2)cc1)c1cccc2cccnc12`, the growth inhibition in assay [1] was 45%; in assay [4], 101% (active). Besides, the inhibition in assay [2] is 14%; in assay [3], -3%. Further, the result in assay [5], in assay [6], in assay [7] and in assay [8] was inactive.

With `Cc1[nH]c(C)c(-c2ccc(-c3cccc(Cl)c3)nc2)c(=O)c1Cl`, the growth inhibition in assay [1] and in assay [4] was 97% (active) throughout. Besides, the results for the inhibition in assay [2] and in assay [3] were 15% and 0%, respectively. In addition, the outcome in assay [5], in assay [6], in assay [7] and in assay [8] was inactive.

Turning to `Cc1cc(-c2ccc(CNC3CCN(C)CC3)cc2)ccc1S(=O)(=O)NCc1ccccc1`, the growth inhibition was 97% (active) in assay [1] and 100% (active) in assay [4]. Also, the inhibition is 52% (active) in assay [2] and 5% in assay [3]. Further, the outcome in assay [5], in assay [6], in assay [7] and in assay [8] was inactive.

For `CCCN(CCC)c1nn2c(=O)c(C(=O)N3CCN(Cc4ccccc4)CC3)cnc2s1`, the growth inhibition in assay [1] is 89% (active); in assay [4], 84% (active). The inhibition in assay [2] is -22%; in assay [3] it was -2%. Moreover, the outcome in assay [5], in assay [6], in assay [7] and in assay [8] was inactive.

Turning to `CCOC(=O)NCCSC(C)(C)[C@H](NC(=O)[C@H](Cc1cc2ccccc2s1)[C@H](CC)N(O)C=O)C(=O)Nc1nccs1`, the growth inhibition in assay [1] and in assay [4] was 98% (active) each time. The values for the inhibition in assay [2] and in assay [3] were 11% and 1%, respectively. The result in assay [5], in assay [6], in assay [7] and in assay [8] was inactive.

`Cc1cc2c(cc1C(F)(F)F)N(C(=O)Nc1cnc(OCCN(C)C)c(C(F)(F)F)c1)CC2`: the growth inhibition is 25% in assay [1] and 88% (active) in assay [4]. Besides, the inhibition is 28% in assay [2] and -2% in assay [3]. Besides, the result in assay [5], in assay [6], in assay [7] and in assay [8] was inactive.

Take `COc1ccc2c(c1)Nc1ccc(Cl)cc1C2N` (stereo not given): the growth inhibition is 99% (active) in assay [1] and 101% (active) in assay [4]. Moreover, the inhibition is 16% in assay [2] and 3% in assay [3]. For the same molecule, the result in assay [5], in assay [6], in assay [7] and in assay [8] was inactive.

Consider `Cc1ccccc1C1CCN(C2CCC(NC(=O)/C=C/c3cccc(Cl)c3F)CC2)CC1` (stereo not given), for which the growth inhibition in assay [1] is 37%; in assay [4], 101% (active). The results for the inhibition in assay [2] and in assay [3] were 87% (active) and 4%, respectively. Further, the outcome in assay [5], in assay [6], in assay [7] and in assay [8] was inactive.

`FC(F)(F)c1cccc(CNCC2CCN(CC3CCCCC3)CC2)c1`: the growth inhibition in assay [1] was 24%; in assay [4], 101% (active). Further, the inhibition in assay [2] is 21%; in assay [3], 3%. For the same molecule, the outcome in assay [5], in assay [6], in assay [7] and in assay [8] was inactive.

With `Clc1ccc(Nc2nc3nonc3nc2Nc2ccc(Cl)c(Cl)c2)cc1`, the growth inhibition is 92% (active) in assay [1] and 99% (active) in assay [4]. Also, the inhibition in assay [2] was 75% (active); in assay [3], 0%. Also, the outcome in assay [5], in assay [6], in assay [7] and in assay [8] was inactive.

On to `CC(C)(C)CCN1CCC(NC(=O)c2ccc(-c3cccc(C(F)(F)F)c3)s2)CC1`, for which the growth inhibition in assay [1] was 88% (active); in assay [4], 93% (active). The inhibition in assay [2] was 95% (active); in assay [3], -2%. Also, the result in assay [5], in assay [6], in assay [7] and in assay [8] was inactive.

The values above are taken from PubChem BioAssay.
